“And” between values parts separate entries of the source, which are not always exact repeats. Equal values may be shown once. Where a name gives a salt, the structure may show the parent alone.

In the experiment the test system is LASCPC-01. The experiment in a line: cell viability relative to DMSO control (fraction); higher = less growth inhibition (more viable cells). To be noted: 2 µM; 72 h. On the procedure: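 High-throughput single-dose screen in the LASCPC-01 NEPC cell line in 384-well plates. Cells were treated with each compound at 2 µM for 72 h, and viability was read by CellTiter-Glo luminescence. Values are normalised to the DMSO control (compound/DMSO) from three replicates; only the 5-HT-related subset of the 7315-compound library is given.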
The compound `CN(C)CCCc1cc(C(=O)Nc2ccc(-c3ccncc3)cc2)ccc1O` came in with a cell viability of 0.993.
Turning to `CC1(C)C(=O)N(CCN2CCC(C(=O)c3ccc(F)cc3)CC2)c2ccccc21` [LY-310,762 hydrochloride], the cell viability is 0.89.
`N[C@@H](Cc1c[nH]c2ccc(O)cc12)C(=O)O` [5-Hydroxy-L-tryptophan] yielded a cell viability of 1.04.
Take `CNS(=O)(=O)CCc1ccc2[nH]cc(C3CCN(C)CC3)c2c1` [Naratriptan]: the cell viability was 1.03.
Regarding `CC(C)c1cc(-c2ccc(F)c3ccccc23)nc(N)n1`, the cell viability is 1.05 and 0.845 and 0.897.
In turn, `O=c1ccccn1CC1(O)CCN(Cc2ccccc2)CC1` showed a cell viability of 1.05.
Compound `CC(C)COc1ccc(CNC(=O)N(Cc2ccc(F)cc2)C2CCN(C)CC2)cc1` [Pimavanserin] displayed a cell viability of 0.72.
The same measure for `CN1CCC(c2c[nH]c3ccc(NC(=O)c4ccc(F)cc4)cc23)CC1`: 0.954; for `Cc1nccn1CC1CCc2c(c3ccccc3n2C)C1=O` (stereo not given) [Ondansetron hydrochloride]: 1.12; for `CC(N)C(=O)OC(C)(C)Cc1ccc(Cl)cc1` (stereo not given) [Alaproclate hydrochloride]: 1.13.
In the case of `CN1CCN(c2nc3cc(C(F)(F)F)ccc3n3cccc23)CC1`, the cell viability was found to be 0.521.
Next, `O=C1Cc2cc(CCN3CCN(c4nsc5ccccc45)CC3)c(Cl)cc2N1` [Ziprasidone]: 0.987; `Cc1[nH]cnc1CN1CCc2c(c3ccccc3n2C)C1=O` [Alosetron hydrochloride]: 1.11.
Regarding `O=C1CC2(CCCC2)CC(=O)N1CCCCN1CCN(c2ncccn2)CC1` [Buspirone HCl], the cell viability worked out at 1.02.
Next, `CN1C2CCCC1CC(NC(=O)c1nn(C)c3ccccc13)C2` (stereo not given) [Granisetron hydrochloride]: 0.955; `O=C(CCCCCN1CCN(c2ccccc2-c2ccccc2)CC1)NC1CCCc2ccccc21` (stereo not given) [LP 12 hydrochloride hydrate]: 0.972.
`Cn1cc(C(=O)[C@@H]2CCc3[nH]cnc3C2)c2ccccc21` [Ramosetron]: the cell viability stood at 1.08.
Next, `Clc1ccc2c(c1)N=C(N1CCNCC1)c1ccccc1N2` [N-Desmethylclozapine]: 0.907; `COc1ccccc1N1CCN(CCN(C(=O)c2ccc(F)cc2)c2ccccn2)CC1` [p-MPPF dihydrochloride]: 0.362.
Take `Cn1ccc2cc3c(cc21)CCN3C(=O)Nc1cccnc1`: the cell viability stood at 1.06.
`CN[C@H]1CC[C@@H](c2ccc(Cl)c(Cl)c2)c2ccccc21` [Sertraline hydrochloride] came in with a cell viability of 0.958.
Next, `COc1cc2c(cc1OC)[C@@H]1Cc3ccc(OC)c(OC)c3CN1CC2` [Rotundine]: 1.05; `COc1ccccc1N1CCN(CCN2C(=O)CC3(CCCC3)CC2=O)CC1`: 0.815; `CNCCC(Oc1ccc(C(F)(F)F)cc1)c1ccccc1` (stereo not given) [Fluoxetine HCl]: 1.02.
As to `CCN(CC)CCOC(=O)c1cc(Cl)c(N)cc1OC` [SDZ-205,557 hydrochloride], the cell viability amounted to 1.06.
Consider `O=S(=O)(c1ccccc1)c1cnc2c(N3CCNCC3)cccc2c1`, for which the cell viability was 0.879.
Regarding `COc1cc(/C=C/C(=O)NCCn2c(C(F)(F)F)cc3ccccc32)cc(OC)c1OC`, the cell viability turned out to be 0.968.
`CN(C)C(=O)N[C@H]1CC[C@H](CCN2CCN(c3cccc(Cl)c3Cl)CC2)CC1` [Cariprazine] returned a cell viability of 0.892.
As for `O=C1c2cccc3c2[C@H](CCC3)CN1[C@@H]1CN2CCC1CC2` [Palonosetron hydrochloride], the cell viability was 0.935.
In turn, `CNc1nn2c(C)c(N(C)C)c(C)nc2c1S(=O)(=O)c1ccccc1` had a cell viability of 0.978.
The same measure for `COc1cccc(CCc2ccccc2OCC(CN(C)C)OC(=O)CCC(=O)O)c1` (stereo not given) [Sarpogrelate hydrochloride]: 1.09.
The same measure for `Cc1nc2sccn2c(=O)c1CCN1CCC(=C(c2ccc(F)cc2)c2ccc(F)cc2)CC1` [Ritanserin]: 0.989; for `Cc1cc2c(cc1Cl)N(C(=O)Nc1cccc3ncccc13)CC2`: 0.693; for `COc1ccc(NC(=O)c2ccc(-c3ccc(-c4noc(C)n4)cc3C)cc2)cc1N1CCN(C)CC1`: 0.512.
For `CC(CN(C)C)CN1c2ccccc2CCc2ccccc21` (stereo not given) [Trimipramine maleate], the cell viability worked out at 1.01.
Consider `N[C@@H]1CC[C@@H](c2ccc(Cl)c(Cl)c2)c2ccccc21` [Dasotraline hydrochloride], for which the cell viability was determined as 1.13.
`NC(N)=NC(N)=Nc1ccccc1` [1-Phenylbiguanide] yielded a cell viability of 0.991.
`CN1CCN2c3ccccc3Cc3ccccc3C2C1` (stereo not given) [Mianserin hydrochloride] returned a cell viability of 1.04.
Consider `CN(C)[C@@H]1CCc2[nH]c3ccc(NC(=O)c4ccc(F)cc4)cc3c2C1`, for which the cell viability was 0.693.
The same measure for `CN1CCC[C@@H]1Cc1c[nH]c2ccc(CCS(=O)(=O)c3ccccc3)cc12` [Eletriptan HBr]: 0.983.

These data come from the supplement of paper PMC10042075.
